Rows were chosen to be rich in hits. Some 2.9% of all compounds tested hit in one or more screens of this group.
ADAM10 inh: human ADAM10 inhibitors, primary screen, biochemical, QFRET, HTS; Disintegrin and metalloproteinase domain-containing protein 10 (Homo sapiens), O14672; recombinant ADAM10, EDANS/DABCYL FRET peptide cleavage, 3 h; inhibition, % at 7 µM; actives 0.62% (n = 370,000); AID 720582, 2013;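 active = inhibition above a per-campaign cutoff equal to the mean of compounds falling between control-based bounds plus 3 SD, cut at about 20% in these data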;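 also: 0% = DMSO wells while the 100% control is not disclosed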
Target sequence (O14672 214-748 limits assumed): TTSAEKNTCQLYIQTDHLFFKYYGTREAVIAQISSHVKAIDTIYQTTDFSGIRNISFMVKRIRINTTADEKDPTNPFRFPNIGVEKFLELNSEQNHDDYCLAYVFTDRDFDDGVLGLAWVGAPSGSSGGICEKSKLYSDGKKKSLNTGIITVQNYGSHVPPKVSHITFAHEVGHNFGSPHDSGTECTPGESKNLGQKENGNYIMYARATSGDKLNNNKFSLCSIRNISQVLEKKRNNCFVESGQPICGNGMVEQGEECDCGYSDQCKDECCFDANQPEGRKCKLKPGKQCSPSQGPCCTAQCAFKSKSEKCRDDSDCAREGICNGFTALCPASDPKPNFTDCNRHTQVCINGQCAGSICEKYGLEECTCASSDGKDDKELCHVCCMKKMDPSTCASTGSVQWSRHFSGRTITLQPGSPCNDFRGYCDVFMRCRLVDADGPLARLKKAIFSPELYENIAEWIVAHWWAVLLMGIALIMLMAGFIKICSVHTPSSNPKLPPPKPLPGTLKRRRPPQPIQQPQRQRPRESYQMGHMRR
ADAM17 inh: ADAM17 inhibitors, primary screen, biochemical, QFRET; recombinant ADAM17, EDANS/DABCYL FRET peptide cleavage; inhibition, % at 6.95 µM; actives 0.83% (n = 370,000);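 active = inhibition above the mean of compounds lying between control limits plus 3 SD, set per campaign, cut at about 8.5% in these data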;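 also: 0% = DMSO-only wells as the low control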
PLC-beta3 inh: human PLC-beta3 inhibitors, primary screen, biochemical, fluorescence. 1-phosphatidylinositol 4,5-bisphosphate phosphodiesterase beta-3 (Homo sapiens), Q01970. Purified PLC-beta3, fluorogenic substrate. inhibition, % at 12.2 µM. actives 0.18% (n = 370,000);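 also: 0% = median of compound wells on plate and 100% = full blocker control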
KLK7 zymogen act: proKLK7 zymogen activators, primary screen, biochemical, fluorescence intensity | AID 652039, 2013 | purified proKLK7, EDANS-DABCYL substrate fluorescence; 100% is mature enzyme control, 0% vehicle | Kallikrein-7 (Homo sapiens), P49862 | actives 0.9% (n = 370,000) | activation, % at 7 µM;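 active = activation above the mean of all tested compounds plus 3 SD, computed per campaign excluding outliers beyond control limits, cut at about 13% in these data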
PLCg1 inh: PLC-gamma1 enzyme inhibitors, primary screen, biochemical, fluorescence, purified enzyme. 1-phosphatidylinositol 4,5-bisphosphate phosphodiesterase gamma-1 (Homo sapiens), P19174. inhibition, % at 12.2 µM. fluorogenic substrate. actives 0.84% (n = 370,000); in the data active = inhibition above about 9.5%
ADAM10 counter: ADAM10 inhibitors, counter-screen for ADAM17 exosite inhibitor project, biochemical, FRET, human ADAM10; shares compounds with ADAM17 inh; recombinant ADAM10, EDANS/DABCYL FRET peptide cleavage, 3 h; inhibition, % at 6.95 µM; actives 47% (n = 2,900);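 active = mean inhibition over the triplicate runs exceeds the activity threshold set in the earlier primary screen, cut at about 20% in these data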;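 also: 0% = DMSO wells and 100% = marimastat wells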
ADAM17 confirm: ADAM17 inhibitors, hit retest, confirmation, biochemical, QFRET peptide cleavage; shares compounds with ADAM17 inh; recombinant ADAM17, EDANS/DABCYL QFRET peptide cleavage; inhibition, % at 6.95 µM; actives 65% (n = 2,900);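 active = mean inhibition across replicates above the hit cutoff set in the primary screen, cut at about 8.5% in these data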;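 also: 0% = DMSO wells and 100% = marimastat wells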
PLCgamma1 ctr: PLC-gamma1 enzyme inhibitors, counter-screen for PLC-beta3 inhibitor project, biochemical, fluorescence; shares compounds with PLCg1 inh; purified PLC-gamma1, fluorogenic substrate; inhibition, % at 12.3 µM; actives 3.1% (n = 3,300); in the data active = inhibition above about 9.5%
PLCb3 confirm: PLC-beta3 inhibitor confirmation, biochemical, fluorescence, purified enzyme. shares compounds with PLCg1 inh. fluorogenic substrate fluorescence. inhibition, % at 12.3 µM. actives 1% (n = 3,300). AID 743261, 2014
Starred values were filed as active, the others as inactive; i = inactive; x = not tested or not shown. Rule as the data show it, unless noted: active = inhibition above about 11%; inactive = the rest.

SMILES	ADAM10 inh	ADAM17 inh	PLC-beta3 inh	KLK7 zymogen act	PLCg1 inh	PLCgamma1 ctr	PLCb3 confirm	others
Cc1c[nH]c2cccc(-c3ccc(Cl)cc3Cl)c12	4	2	0	0	0	x	x
COC(=O)c1cc(-c2cc(Cl)cc(Cl)c2)c(=O)n2c1CCC2	-5	-5	0	-1	0	x	x
Cc1cc(C)cc(NC(=O)c2cccn2-c2ncc(C(F)(F)F)cc2Cl)c1	19	17*	9	0	13*	-1	1	ADAM10 counter=9;ADAM17 confirm=5
O=C(Nc1cccc(OC(F)(F)F)c1)C1Cc2c(-c3cccc(F)c3)ccnc2O1 (stereo not given)	13	12*	-12	0	12*	-6	-5	ADAM10 counter=35*;ADAM17 confirm=19*
CC(C)(C)c1cc(C(=O)CCN2CCOCC2)cc(C(C)(C)C)c1O	13	9.4*	-2	0	13*	-6	-5	ADAM10 counter=-3;ADAM17 confirm=3
CS(=O)(=O)N1CCC(Oc2ccccc2C(=O)NC2CCOC2)CC1 (stereo not given)	11	4	7	-1	12*	-8	-3
CN(CCOC(=O)c1cc2ccccc2o1)C1CN(Cc2cn(Cc3ccccc3C(F)(F)F)nn2)S(=O)(=O)C1 (stereo not given)	-11	-9	-4	0	0	x	x
Cc1ccc(CN(C)C(=O)CN2C(=O)NC(c3ccccc3)(c3ccccc3)C2=O)c(C)c1	8	9.1*	-1	0	11*	3	-5	ADAM10 counter=31*;ADAM17 confirm=13*
NS(=O)(=O)c1cc2c(cc1Cl)NC(C1CC3C=CC1C3)NS2(=O)=O (stereo not given)	1	-2	4	0	0	x	x
C[C@H](O)[C@@H]1CN2CCc3c([nH]c4c(-c5ccccc5)cccc34)[C@@H]2C[C@@H]1N(C)C(=S)Nc1ccc(C#N)cc1	-36	-8	-287	1	-199	x	x
Cc1ccc(NC(=S)N/N=C/c2ccc([N+](=O)[O-])s2)cc1	-3	11*	-18	0	-5	x	x	ADAM10 counter=33*;ADAM17 confirm=19*
Cc1cc(=O)n(C)c(=O)n1CCCCCN1CCCC1	7	4	7	0	11*	3	4
C=CCN1C(=O)[C@@H](CC(=O)NCCCN2CCCC2=O)[C@]2(C(=O)OC)CCCCC=C12	-1	0	3	0	-1	x	x
O=C(Nc1ccc2c(c1)Cc1ccccc1-2)NC1CCCCN(Cc2cccc(Cl)c2)C1=O (stereo not given)	-2	-3	2	0	0	x	x
O=C(OCC#CCSc1nnc(-c2ccc(Cl)cc2)o1)c1ccc(F)cc1	3	-2	4	x	0	x	x
O=C(N/N=C/c1cccnc1)c1ccc([N+](=O)[O-])cc1	14	8.9*	5	0	16*	-2	2	ADAM10 counter=12;ADAM17 confirm=9.0*
COc1ccc(C)cc1NC(=O)CSc1nnc(CC(=O)Nc2ccccc2C)n1C	7	8.7*	2	0	6	x	x	ADAM10 counter=3;ADAM17 confirm=0
CC1CCCN(C(=O)c2ccc(NS(=O)(=O)c3cccc([N+](=O)[O-])c3)cc2)C1 (stereo not given)	1	0	-3	1	16*	-7	-2
CCCCCCSC1=C(C#N)C(=O)NC2(CCCCC2)S1	12	9.0*	8	0	14*	1	0	ADAM10 counter=19;ADAM17 confirm=9.0*
O=C1OCc2cc(NS(=O)(=O)c3cccs3)ccc21	-2	6	-1	0	10*	-2	-6
CCOC(=O)c1c(C)nc(C)c(C(=O)OCC)c1-c1ccc(Br)cc1	11	6	6	0	12*	-5	-2
CC(NC(C)c1ccccc1Cl)C(=O)Nc1cccc(S(=O)(=O)N2CCCCC2)c1 (stereo not given)	3	11*	-5	1	9.8*	1	1	ADAM10 counter=16;ADAM17 confirm=10*
Cn1cc(C2(c3c[nH]c4ccccc34)CCN(C(=O)OC(C)(C)C)CC2)c2ccccc21	10	11*	-1	-1	1	x	x	ADAM10 counter=3;ADAM17 confirm=7
O=[N+]([O-])CC(c1ccccc1)P(=O)(c1ccccc1)c1ccccc1 (stereo not given)	1	16*	-3	0	-1	x	x	ADAM10 counter=-3;ADAM17 confirm=32*
Cc1cccc(OCC(C)CN2CCC(C(O)(c3ccccc3)c3ccccc3)CC2)c1 (stereo not given)	1	-1	0	0	1	x	x
SMILES	ADAM10 inh	ADAM17 inh	PLC-beta3 inh	KLK7 zymogen act	PLCg1 inh	PLCgamma1 ctr	PLCb3 confirm	others
Cc1cc(OCC(=O)OCC(=O)NCc2ccc3c(c2)OCO3)ccc1Cl	-5	11*	-7	0	10*	-12	-3	ADAM10 counter=9;ADAM17 confirm=9.1*
N#Cc1c(N)n(-c2ccc(N)cc2)c2nc3ccccc3nc12	-11	-3	-8	0	-1	x	x
COC1OC2COC(c3ccccc3)OC2C(OC(=O)c2ccccc2)C1OC(=O)c1ccccc1 (stereo not given)	14	-2	4	0	5	x	x
CCCCC(CC)COC1(c2ccccc2)OC(=O)c2ccccc21 (stereo not given)	3	10*	3	0	3	x	x	ADAM10 counter=-1;ADAM17 confirm=0
CCOC(=O)c1cc2c(s1)-c1c(C)cccc1OC2	i	-142	-378	-162	-298	x	x
O=C(Cn1nc(C(F)(F)F)c2c1CCCC2)N1CCOCC1	0	-2	1	0	9.6*	-9	-4
O=c1c2ccccc2c(/C=N/c2nnc(Cc3ccccc3)s2)c(O)n1-c1ccc(Cl)cn1	-110	-38	-229	1	-166	x	x
Cc1[nH]c2ccccc2c1C(=O)CSC(=S)N1CCCCC1	17	11*	6	0	15*	-2	2	ADAM10 counter=12;ADAM17 confirm=8
COc1ccc(/C=N/NS(=O)(=O)c2ccc(C)cc2)cc1OC(=O)c1ccccc1	5	3	-1	0	11*	-3	-1
COc1cccc(C(NC(C)=O)c2nc(-c3cccc(O)c3)cs2)c1 (stereo not given)	-4	-2	0	1	5	x	x
CC(C)C(c1nnnn1Cc1ccco1)N1CCN(c2cccc(Cl)c2)CC1 (stereo not given)	20	14*	2	0	12*	-5	-6	ADAM10 counter=12;ADAM17 confirm=8

Screening results deposited in PubChem by The Scripps Research Institute Molecular Screening Center.
